{
  "source": "paper PMC4336329",
  "about": "(PLoS ONE, 2015)",
  "note": "Hit rate of the full screen: of about 310,000 compounds, about 14,000 (4.5%) showed an effect of 50% or more. The effect is printed as a negative number. Only a selection was taken, and strong results are over-represented in it overall.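 Note: peak tail current of the secondary pulse compared with the same well before compound.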",
  "data": [
    {"target": "human ether-à-go-go-related gene (hERG) potassium channel (human, UniProt Q12809)", "sequence (Q12809 whole entry, looked up)": "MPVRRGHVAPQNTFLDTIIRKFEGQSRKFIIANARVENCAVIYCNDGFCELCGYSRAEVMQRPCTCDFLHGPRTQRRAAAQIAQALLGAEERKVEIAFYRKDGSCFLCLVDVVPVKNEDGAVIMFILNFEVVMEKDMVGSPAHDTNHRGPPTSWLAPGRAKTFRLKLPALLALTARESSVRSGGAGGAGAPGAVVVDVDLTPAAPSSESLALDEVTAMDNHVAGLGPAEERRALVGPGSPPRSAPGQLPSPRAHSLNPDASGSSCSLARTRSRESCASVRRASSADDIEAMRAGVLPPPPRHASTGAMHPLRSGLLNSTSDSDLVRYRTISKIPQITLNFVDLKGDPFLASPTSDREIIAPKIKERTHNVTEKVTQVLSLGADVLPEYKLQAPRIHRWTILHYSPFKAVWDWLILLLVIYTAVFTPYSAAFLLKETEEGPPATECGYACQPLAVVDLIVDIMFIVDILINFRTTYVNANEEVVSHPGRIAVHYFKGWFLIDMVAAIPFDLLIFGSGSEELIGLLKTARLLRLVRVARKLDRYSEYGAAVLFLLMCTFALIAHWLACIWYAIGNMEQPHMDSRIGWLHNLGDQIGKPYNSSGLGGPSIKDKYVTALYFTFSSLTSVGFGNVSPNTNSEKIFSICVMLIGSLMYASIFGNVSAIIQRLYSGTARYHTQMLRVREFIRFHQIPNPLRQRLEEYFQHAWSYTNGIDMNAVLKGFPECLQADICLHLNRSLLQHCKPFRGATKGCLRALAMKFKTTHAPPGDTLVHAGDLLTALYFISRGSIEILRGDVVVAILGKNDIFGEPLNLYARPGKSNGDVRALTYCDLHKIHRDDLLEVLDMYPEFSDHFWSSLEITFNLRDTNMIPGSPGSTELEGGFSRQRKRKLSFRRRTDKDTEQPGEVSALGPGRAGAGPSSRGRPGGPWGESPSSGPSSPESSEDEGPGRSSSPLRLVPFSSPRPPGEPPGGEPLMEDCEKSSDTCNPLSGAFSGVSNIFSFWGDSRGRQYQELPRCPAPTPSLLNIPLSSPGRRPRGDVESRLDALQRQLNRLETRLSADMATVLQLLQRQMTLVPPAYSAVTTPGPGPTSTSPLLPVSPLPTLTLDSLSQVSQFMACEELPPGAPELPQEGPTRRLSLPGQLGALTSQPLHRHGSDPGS", "test": "primary screen, population patch clamp on CHO cells stably expressing hERG; higher = less effect of the substance", "units": {"hERG current change (%, negative = inhibition) at 10uM": "%"}, "values": [
      {"smiles": "CS(=O)(=O)N(Cc1ccccc1)c1ccc(C(=O)Nc2cccnc2)cc1", "hERG current change (%, negative = inhibition) at 10uM": -5.96},
      {"smiles": "COc1ccc(-c2csc(N(CCCN3CCOCC3)C(=O)c3ccco3)n2)cc1.Cl", "hERG current change (%, negative = inhibition) at 10uM": -32.4},
      {"smiles": "COC(=O)c1cc(Cl)c(NC(=O)/C=C/c2ccc(Cl)cc2Cl)cc1OC", "hERG current change (%, negative = inhibition) at 10uM": -10.9},
      {"smiles": "CCOC(=O)CNC(=S)N(Cc1cccs1)C1CCCC1", "hERG current change (%, negative = inhibition) at 10uM": -5.82},
      {"smiles": "COc1ccc(CN2CCSCC2)cc1O", "hERG current change (%, negative = inhibition) at 10uM": 14.4},
      {"smiles": "COC(=O)c1sc2ncn(-n3c(C)ccc3C)c(=O)c2c1C", "hERG current change (%, negative = inhibition) at 10uM": 19.7},
      {"smiles": "O=C(CNC(=O)c1ccccc1)OCC(=O)c1ccc(Cl)s1", "hERG current change (%, negative = inhibition) at 10uM": 0.566},
      {"smiles": "O=C(CSc1nccn(-c2ccc(Br)cc2)c1=O)NC1CCCC1", "hERG current change (%, negative = inhibition) at 10uM": 13.7},
      {"smiles": "CC(C)CN(C(=O)COC(=O)/C=C/c1ccccc1)C1CCS(=O)(=O)C1", "note": "(centres unmarked)", "hERG current change (%, negative = inhibition) at 10uM": -10.7},
      {"smiles": "CCOc1[nH]n(-c2ccc(Cl)cc2)c(=O)c1C=NCc1cccnc1", "hERG current change (%, negative = inhibition) at 10uM": -42.1},
      {"smiles": "CC(=O)Nc1ccc(S(=O)(=O)NCCc2ccc(F)cc2)cc1", "hERG current change (%, negative = inhibition) at 10uM": -10.7},
      {"smiles": "O=C(Nc1ccc(F)cc1F)c1ccco1", "hERG current change (%, negative = inhibition) at 10uM": 2.94},
      {"smiles": "CN(C)S(=O)(=O)c1ccc(NC(=O)CN2C(=O)NC(Cc3ccccc3)C2=O)cc1", "note": "(centres unmarked)", "hERG current change (%, negative = inhibition) at 10uM": 10.2},
      {"smiles": "Cc1cc(N2CCN(c3ccc(F)cc3)CC2)nc(-c2ccccc2)n1", "hERG current change (%, negative = inhibition) at 10uM": -13.7},
      {"smiles": "Cc1[nH]n(-c2ccccc2)c(=O)c1C=NCCc1ccccc1", "hERG current change (%, negative = inhibition) at 10uM": -12.7},
      {"smiles": "CSc1ccc(/C=N/NC(=O)CN2CCN(Cc3ccc(Cl)cc3)CC2)cc1", "hERG current change (%, negative = inhibition) at 10uM": -35.1},
      {"smiles": "CCOC(=O)C1CCCN(CCC(=O)Nc2cc(C)cc(C)c2)C1", "note": "(centres unmarked)", "hERG current change (%, negative = inhibition) at 10uM": -58.4},
      {"smiles": "Cn1ccnc1SCCNC(=O)C1CCC(=O)N(Cc2ccc(Cl)cc2)C1", "note": "(centres unmarked)", "hERG current change (%, negative = inhibition) at 10uM": -3.3},
      {"smiles": "CCOc1cccc(-c2c(C(=O)N/N=C(\\C)c3ccncc3)nnn2-c2nonc2N)c1", "hERG current change (%, negative = inhibition) at 10uM": -43.6},
      {"smiles": "Cc1ccc2c(c1)C1CN(C)CCC1N2C(=O)Nc1cccc(Cl)c1", "note": "(centres unmarked)", "hERG current change (%, negative = inhibition) at 10uM": -51.1},
      {"smiles": "CN1N=C(C(=O)N2CCc3c([nH]c4ccccc34)C2c2ccccc2Cl)CCC1=O", "note": "(centres unmarked)", "hERG current change (%, negative = inhibition) at 10uM": -36.9},
      {"smiles": "Cc1ccc(C(=O)CN(CCC(=O)O)S(=O)(=O)c2ccc([N+](=O)[O-])cc2)cc1", "hERG current change (%, negative = inhibition) at 10uM": -25.7},
      {"smiles": "CN(C)C(=O)CSc1nc2ccccc2c(=O)[nH]1", "hERG current change (%, negative = inhibition) at 10uM": 22},
      {"smiles": "Cc1nn(Cc2ccc(Cl)cc2)c2sc(C(=O)OCC(N)=O)cc12", "hERG current change (%, negative = inhibition) at 10uM": -52.1},
      {"smiles": "CCCc1cc(CNC(=O)C2CCC(=O)N(CCc3cccc(F)c3)C2)on1", "note": "(centres unmarked)", "hERG current change (%, negative = inhibition) at 10uM": -49.6},
      {"smiles": "COc1ccc2oc(C(=O)N3CCc4ccccc43)c(C)c2c1", "hERG current change (%, negative = inhibition) at 10uM": 15.1},
      {"smiles": "O=C(NCc1n[nH]c(=S)n1-c1ccc(Cl)c(Cl)c1)c1ccc(S(=O)(=O)N2CCOCC2)cc1", "hERG current change (%, negative = inhibition) at 10uM": 14.5},
      {"smiles": "NC(=O)CC(NC(=O)c1ccccc1)c1ccc(NC2CCN(Cc3ccccc3)CC2)c([N+](=O)[O-])c1", "note": "(centres unmarked)", "hERG current change (%, negative = inhibition) at 10uM": 1.08},
      {"smiles": "Cc1ccc(C(=O)CSc2nc3ccccc3c(=O)n2N)o1", "hERG current change (%, negative = inhibition) at 10uM": -1.95},
      {"smiles": "CCCCNC(=O)CC1N=C2c3ccccc3N=C(SCC(=O)Nc3cccc(OC)c3)N2C1=O", "note": "(centres unmarked)", "hERG current change (%, negative = inhibition) at 10uM": -10.6},
      {"smiles": "COCCN(CCOC)S(=O)(=O)c1ccc(OC)cc1", "hERG current change (%, negative = inhibition) at 10uM": 8.79},
      {"smiles": "CCOC(=O)c1cnc2ccc(OC)cc2c1Nc1ccc(N2CCN(C)CC2)cc1", "hERG current change (%, negative = inhibition) at 10uM": -18.2},
      {"smiles": "CCC(c1nnnn1Cc1ccc(F)cc1)N1CCN(C2CCCCC2)CC1.Cl", "note": "(centres unmarked)", "hERG current change (%, negative = inhibition) at 10uM": -53},
      {"smiles": "COC(=O)c1ccc(N2CCN(S(=O)(=O)c3ccccc3)CC2)c([N+](=O)[O-])c1", "hERG current change (%, negative = inhibition) at 10uM": -14.1},
      {"smiles": "Cc1ccc2c(CN3CCN(S(=O)(=O)c4ccccc4C(F)(F)F)CC3)cc(=O)oc2c1", "hERG current change (%, negative = inhibition) at 10uM": -57.3},
      {"smiles": "C=CCC1(N(C(C)=O)c2ccccc2)CCCCC1", "hERG current change (%, negative = inhibition) at 10uM": 5.28},
      {"smiles": "CCCCCC(=O)Nc1ccccc1N1CCN(c2ccccc2)CC1", "hERG current change (%, negative = inhibition) at 10uM": -0.752},
      {"smiles": "COCCCNC(=O)c1ccc2nc3ccccc3c(=O)n2c1", "hERG current change (%, negative = inhibition) at 10uM": 14.7},
      {"smiles": "CCOC(=O)C1(CCOc2ccccc2)CCN(Cc2cccn2-c2ncccn2)CC1", "hERG current change (%, negative = inhibition) at 10uM": -76.4},
      {"smiles": "CCOC(=O)c1[nH]ncc1CN1CCCC(C(=O)c2cc(Cl)ccc2OC)C1", "note": "(centres unmarked)", "hERG current change (%, negative = inhibition) at 10uM": -71.1},
      {"smiles": "Cc1cc(OC(C)C(=O)N/N=C/CC(C)c2ccccc2)ccc1Cl", "note": "(centres unmarked)", "hERG current change (%, negative = inhibition) at 10uM": 16.1},
      {"smiles": "Cl.OCCNc1nc(Nc2cccc(O)c2)nc2ccccc12", "hERG current change (%, negative = inhibition) at 10uM": -23.8},
      {"smiles": "COc1cc(S(=O)(=O)N(Cc2ccc(C)cc2)Cc2ccco2)ccc1-n1cnnn1", "hERG current change (%, negative = inhibition) at 10uM": 2.53},
      {"smiles": "Cc1ccc(C(=O)Nc2cccnc2N2CCN(C)CC2)cc1", "hERG current change (%, negative = inhibition) at 10uM": -5.47},
      {"smiles": "CSc1cccc(NC(=O)CCS(=O)(=O)c2cccc3nonc23)c1", "hERG current change (%, negative = inhibition) at 10uM": -15.1},
      {"smiles": "Cc1cc(=O)oc2c1ccc1ccccc12", "hERG current change (%, negative = inhibition) at 10uM": 18.7},
      {"smiles": "CN(Cc1ccccc1)Cc1nc2c(c(=O)n(C)c(=O)n2C)n1Cc1ccc(Cl)cc1", "hERG current change (%, negative = inhibition) at 10uM": -30.1},
      {"smiles": "COc1cc(NC(=O)C2CCCCC2)c(OC)cc1NC(=O)CN1CCCCC1", "hERG current change (%, negative = inhibition) at 10uM": -12},
      {"smiles": "O=C(CSc1ccc2nnc(-c3ccc(Cl)cc3)n2n1)N1CCCc2ccccc21", "hERG current change (%, negative = inhibition) at 10uM": 1.71},
      {"smiles": "Cc1nc2nc(C)c(CCC(=O)Nc3ccc4c(c3)OCO4)c(C)n2n1", "hERG current change (%, negative = inhibition) at 10uM": -18},
      {"smiles": "CCCN1CCN(C(=O)c2ccc(-c3ccc([N+](=O)[O-])cc3)o2)CC1", "hERG current change (%, negative = inhibition) at 10uM": -78.1},
      {"smiles": "CC(C)C[C@@H](CO)N1CCN(Cc2cccnc2)CCC1=O", "hERG current change (%, negative = inhibition) at 10uM": 3.69},
      {"smiles": "Cc1ccc(S(=O)(=O)/C(C#N)=C/c2c(N3CCN(C)CC3)nc3c(C)cccn3c2=O)cc1", "hERG current change (%, negative = inhibition) at 10uM": -67.5},
      {"smiles": "COc1ccc(C(=O)Nc2c(N)nc(SCC(=O)Nc3ccc(NC(C)=O)cc3)[nH]c2=O)cc1", "hERG current change (%, negative = inhibition) at 10uM": 21.9},
      {"smiles": "CCOC(=O)CN1C(=O)C(O)(CC(=O)c2ccccn2)c2ccccc21", "note": "(centres unmarked)", "hERG current change (%, negative = inhibition) at 10uM": 14.6},
      {"smiles": "CC(Sc1nnc(C2CC2)n1C1CC1)C(=O)Nc1cccc(S(=O)(=O)N2CCOCC2)c1", "note": "(centres unmarked)", "hERG current change (%, negative = inhibition) at 10uM": -11.8},
      {"smiles": "CCCCCCC1C(C#N)=C(N)OC2=C1C(=O)CC(C)(C)C2", "note": "(centres unmarked)", "hERG current change (%, negative = inhibition) at 10uM": -0.43},
      {"smiles": "N/C(Cc1ccc([N+](=O)[O-])cc1)=N\\OC(=O)Cc1ccccc1", "hERG current change (%, negative = inhibition) at 10uM": -50.7},
      {"smiles": "Cc1ccc(N2CC(C(=O)N3CCC(C(=O)Nc4cccc(Br)c4)CC3)CC2=O)cc1", "note": "(centres unmarked)", "hERG current change (%, negative = inhibition) at 10uM": -60.1}
    ]}
  ]
}
